Source: PubChem (National Center for Advancing Translational Sciences (NCATS))
A549 viability: Nrf2 qHTS screen for inhibitors: counterscreen for cytotoxicity | A549 ARE-Fluc cells, CellTiter-Fluor viability, 18-24 h | Potency, µM (doses to about 46 µM), usual class: inhibitors | 390,000 compounds, 0.16% hits
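Cytotoxicity counterscreen: CellTiter-Fluor fluorescence was measured in A549 ARE_Fluc cells after 18-24 h of compound exposure in a concentration series. The subsequent BugLite luminescent read reports ARE-luciferase activity.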
ELG1 DNA repair: qHTS screen for small molecules that inhibit ELG1-dependent DNA repair in human embryonic kidney (HEK293T) cells expressing luciferase-tagged ELG1; 330,000 compounds, 2.3% hits; AID 504467, 2011; Potency, µM (top dose mostly 46.1 µM), usual class: inhibitors; HEK293T ELG1-luciferase reporter, luminescence, 16 h; DNA damage induced by 5-fluorouridine; note: nearly all actives have a fitted effect of over 55% in size
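Overnight (16 hr) co-exposure of 2,000 cells/well to 5-fluorouridine and compound at 37 °C preceded detection. Luciferase was quantified via ONE-Glo luminescence; loss of signal denotes inhibition.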
Nrf2 block: Nrf2 qHTS screen for inhibitors | A549 ARE-Fluc reporter, luciferase luminescence, 18-24 h | Potency, µM (series often up to 46 µM), usual class: inhibitors | 360,000 compounds, 2.1% hits; note: nearly all actives have a fitted effect of over 60% in size
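Two sequential reads on A549 ARE_Fluc cells exposed to compound for 18-24 h: a CellTiter-Fluor fluorescence read for viability, then a luciferase luminescence read for Nrf2/ARE activity.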
Nrf2 activator: qHTS of Nrf2 Activators; AREc32 ARE-luciferase reporter (MCF7-derived line), luminescence, 24 h; Potency, µM (top dose mostly 46.1 µM), hits mostly activators; 410,000 compounds, 0.31% hits; AID 624171, 2012; note: nearly all actives have a fitted effect of over 65% in size
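AREc32 cells carrying an ARE-driven firefly luciferase reporter were seeded at 1000 cells/well in OPTI-MEM with 5% FBS, then exposed to compound for 24 hr at 37 deg C. Luminescence was read with Steady-Glo after 30 min at RT.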
IDH1 R132H inh: qHTS for Inhibitors of mutant isocitrate dehydrogenase 1 (IDH1): qHTS; AID 602179, 2012; Potency, µM (titrated, usually from 76.6 µM), most hits filed as inhibitors; Isocitrate dehydrogenase [NADP] cytoplasmic (Homo sapiens), O75874; 390,000 compounds, 0.093% hits; IDH1-R132H enzyme, NADPH consumption, diaphorase/resazurin fluorescence; note: nearly all actives have a fitted effect of over 65% in size
Target sequence (O75874 whole entry R132H, stated change not applied): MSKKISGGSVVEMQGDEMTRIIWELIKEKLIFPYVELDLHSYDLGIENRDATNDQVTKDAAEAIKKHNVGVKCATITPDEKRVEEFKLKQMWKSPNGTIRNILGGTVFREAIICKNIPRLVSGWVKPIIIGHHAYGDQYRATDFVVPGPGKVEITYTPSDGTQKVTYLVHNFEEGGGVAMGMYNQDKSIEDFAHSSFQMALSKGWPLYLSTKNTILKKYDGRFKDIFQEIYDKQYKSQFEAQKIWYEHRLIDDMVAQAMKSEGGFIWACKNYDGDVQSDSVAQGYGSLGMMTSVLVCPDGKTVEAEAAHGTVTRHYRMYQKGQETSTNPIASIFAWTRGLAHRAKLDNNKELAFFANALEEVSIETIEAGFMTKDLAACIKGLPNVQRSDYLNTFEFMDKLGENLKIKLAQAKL
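IDH1-R132H (0.5 ug/mL) preincubated 30 min with compound, then NADPH (0.016 mM) and alpha-KG (2 mM) added; 80 min at RT, pH 7.5. Remaining NADPH coupled via diaphorase/resazurin to fluorescence (540/590 nm); concentration-response curves normalized to no-enzyme control.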
A number is an active result; 0 = inactive; ? = inconclusive; - = no result given; [ ] = another dose, or the depositor's remark. In the library only some 3.8% were active in any assay of this set; here they are far more common. Calls come from the whole dose curve; as a rule, active = well fitted curve in the direction sought with a large enough effect; inconclusive = small, poorly fitted or top-dose-only effect, or another doubt; inactive = no such curve, though single readings can be large; an effect the other way counts as inactive or inconclusive.

SMILES	A549 viability	ELG1 DNA repair	Nrf2 block	Nrf2 activator	IDH1 R132H inh
CCSC1=C(C#N)C(c2cccs2)C(C(=O)OC)=C(C)N1 (stereo not given)	?	0	23µM	0	0
COc1ccc(C2C3=C(Nc4ncnn42)c2ccccc2CCC3)cc1 (stereo not given)	0	0	0	0	0
CCCN1CNc2c(c(=O)[nH]c(=S)n2CCc2ccccc2Cl)C1	0	-	0	-	-
CC(=O)c1cc(CN2CCC(n3nccc3NC(=O)c3ccccc3)CC2)cs1	0	0	0	0	0
O=C(CSc1nncn2c1cc1sccc12)Nc1ccccc1C(F)(F)F	0	-	21µM	0	0
CC1(C)CC(=O)C=C(C(=O)N2CCCC(C(=O)c3cccc(C(F)(F)F)c3)C2)O1 (stereo not given)	?	0	9.2µM	0	0
CN(C1CCCCC1)S(=O)(=O)c1ccc(NC(=O)C2CCCCC2)cc1	0	?	23µM	0	0
CCOc1cc(N2CCOCC2)c(OCC)cc1NC(=O)c1ccc(OCc2c(C)noc2C)c(OC)c1	0	5.8µM	0	0	0
Cc1cc(N2CCC(C(=O)N3CCN(c4cccc(C)c4C)CC3)CC2)n2ncnc2n1	0[1.84 µM]	20.6µM	14.6µM	0	0
Cc1ccc(N(Cc2ccccc2)C(=O)c2ccc(C)c(S(=O)(=O)N3CCOCC3)c2)cc1	0	?	14.6µM	0	0
O=C(Nc1ccc(OCc2cc(=O)n3c4c(sc3n2)CCCC4)cc1)c1cccc(F)c1	0	-	0	0	0
CCn1c(SCC(=O)Nc2ccccc2)nc2nc3c(cc2c1=O)COC(C)(C)C3	0	10µM	0	0	0
CSCCC(NC(=O)c1ccco1)c1nc2ccccc2[nH]1 (stereo not given)	0	0	0	0	0
Cc1ncc(CO)c(/C=N/NC(=O)c2ccc(O)cc2)c1O	0	0	0	0[9.22 µM]	0
COc1cccc(CN(C(=O)Cc2c[nH]c3ccccc23)C(C(=O)NC2CCCCC2)c2ccc(C)o2)c1 (stereo not given)	?	18.4µM	20.6µM	0	0
CN(C1CCCCC1)S(=O)(=O)c1ccc2c(c1)c(=O)c(C(=O)O)cn2C	-	-	-	0	0
O=C(c1ccc(CS(=O)Cc2ccccc2Cl)o1)N1CCN(c2ccccn2)CC1 (stereo not given)	0	21µM	0	0	0
COc1ccccc1NCC(O)Cn1c2ccccc2c2ccccc21 (stereo not given)	21µM	?	?	0	0
Cc1ccc(OC2CCN(C(=O)[C@H]3O[C@@H](n4ccc(N)nc4=O)[C@H](O)[C@@H]3O)CC2)cc1	-	-	-	0	-
CCOC(=O)C1CCN(C(=O)C2CCN(c3nnc(C)c4c(C)n(-c5ccccc5)nc34)CC2)CC1	0	-	0	0	0
Cc1ccc(OCCOc2ccc(S(=O)(=O)N3CCCC3)cc2C(N)=O)cc1	0	0	0	0	0
Cc1ccc(Oc2nc3c(c(=O)n(Cc4ccccc4Cl)c(=O)n3C)n2C)cc1C	0	-	0	0	0
Cc1nn(-c2ccccc2)c(-n2cccc2)c1C(=O)N1CCN(c2ccccc2)CC1	0	-	0	0	0
CS(=O)(=O)Nc1ccccc1C(=O)Nc1cc(Cl)cc(Cl)c1	0	?	13µM	0	0
Cc1c(C)n(Cc2ccccc2)c2ccc(C(=O)N3CCN(c4ccccc4F)CC3)cc12	0	-	0	0	0
SMILES	A549 viability	ELG1 DNA repair	Nrf2 block	Nrf2 activator	IDH1 R132H inh
O=C(CSc1ccc(-c2ccco2)nn1)N1CCCCC1	0	?	?	?	0
COc1ccc(Nc2ncc(C(=O)N3CCN(c4ccc(F)cc4)CC3)c3ccccc23)cc1	0	21µM	?	0	0
O=c1c(Cl)cc(Cl)nn1-c1ccccc1	0	23µM	0	0	0
CCOC(=O)c1c(-c2ccccc2)csc1NC(=O)CSc1nnc(C)s1	0	?	13µM	0	0
Nc1c(C(=O)NCCN2CCOCC2)c2nc3ccccc3nc2n1CCc1ccccc1	0	?	14.6µM	0	0
Cc1cccc(N2CCN(C(=O)C3CCN(c4ncnc5c4nc4n5CCCCC4)CC3)CC2C)c1 (stereo not given)	?	4.11µM	18.4µM	0	0
Cc1nnc(NCc2ccccc2)c2c1nnn2Cc1ccccc1Cl	0	-	0	0	0
Cc1ccc(C)c(Cn2nnc3c(=O)[nH]c(C4CCN(C(=O)c5cccs5)CC4)nc32)c1	0	?	0	0	0
CCS(=O)(=O)c1ccc(N=Nc2ccc(O)c3ncccc23)c(OC)c1	18.4µM	?	?	0	0
O=C(CCNC(=O)c1ccc([N+](=O)[O-])cc1)Nc1ccc(Cl)c(S(=O)(=O)N2CCOCC2)c1	0	18.3µM	23.1µM	0	0
CN(C)S(=O)(=O)N1CCC(n2c(C(F)(F)F)nc3cccnc32)CC1	0	-	?	0	0
COc1ccccc1-c1cc(C(=O)N/N=C/c2sccc2C)c2ccccc2n1	0	11.6µM	0	0	0
CCOC(=O)C1=CCN(S(=O)(=O)c2ccccc2F)C1c1cccc(Cl)c1 (stereo not given)	-	-	-	0	-
CCOc1ccc(NC(=O)c2oc3ccccc3c2NC(=O)Cc2ccc(F)cc2)cc1	0	-	0	0	0
O=C(NCc1ccccc1)N1CCOCC1	0	0	0	0	0
CC(=O)c1cccc(NC(=O)C2CCCN(S(=O)(=O)c3cccc4cccnc34)C2)c1 (stereo not given)	0	16.4µM	0	0	0
CCc1ccc2c(CN3CCN(S(=O)(=O)c4ccccc4F)CC3)cc(=O)oc2c1	0	23µM	?	0	0
O=C(c1ccc(Cl)c(S(=O)(=O)N2CCCC2)c1)N1CCN(c2ccc(F)cc2)CC1	0	20.6µM	?	0	0
C=CCN1C(=O)C(CC(=O)Nc2ccc(OCCC)cc2)N(CCCN2CCN(Cc3ccccc3)CC2)C1=S (stereo not given)	?	?	18.4µM	0	0
COc1ccc2c(C)c(CCC(=O)NCCc3ccccc3OC)c(=O)oc2c1	0	-	0	0	0
CN(Cc1ccc(F)cc1)S(=O)(=O)c1nnc(NC(=O)c2ccc(F)cc2)s1	0	-	?	0	0
C/C(=N\NC(=O)c1ccc(NS(=O)(=O)c2cccs2)cc1)c1ccccn1	0	3.7µM	?	0	0
COc1ccc(C(=O)NCC(=O)OCC(=O)c2ccc3ccccc3c2)cc1	0	-	?	-	-
CCOc1ccc(CN2C(=O)C(=O)c3cccc(C)c32)cc1OC	0	-	0	0	0
O=C1c2cccc3cccc(c23)C(=O)N1CC1CCN(S(=O)(=O)c2ccccc2)CC1	0	-	0	0	0
Fc1ccc(/C=C2\CCCC3=C2Nc2ncnn2C3c2ccc(F)cc2)cc1 (stereo not given)	?	4.61µM	?	0	0
COc1ccc(Cl)c(Cn2c(NCCN)nc3c2c(=O)n(C)c(=O)n3C)c1	0	-	0	0	0
COc1ccc(OCCCC(=O)Nc2cccc(C(C)=O)c2)cc1	0	18.4µM	0	0	0
